About 79,000 compounds went through this panel and 15% of them were active in at least one assay; those are over-represented in the sample as a whole. Values without a mark were called inactive. The source made the active and inactive calls. No stated cut-off is given here; in the data, active means growth inhibition above about 70%; inactive means the rest.
Columns and labels:
[1] = NCI Yeast Anticancer Drug Screen. Data for the rad52 strain (AID 147);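 further: 0% = growth of vehicle-treated control cultures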; details: S. cerevisiae rad52 mutant growth inhibition, hits give high values
How it was run: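 Screen used a yeast mutant impaired in DNA repair. After compound exposure, growth was measured. Values reflect inhibition compared with vehicle-treated cells.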

[2] = NCI Yeast Anticancer Drug Screen. Data for the wt1 strain (AID 149);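 further: 0% = growth of vehicle-treated wt1 cultures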; details: S. cerevisiae wt1 strain (SPY 50644) growth inhibition, hits give high values
How it was run: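 wt1 strain grown with compound or vehicle; inhibition taken from the growth difference.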

[3] = NCI Yeast Anticancer Drug Screen. Data for the rad50EPP+ strain (AID 151);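 further: 0% = growth of vehicle-treated control cultures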; details: S. cerevisiae rad50 mutant strain, hits give high values
How it was run: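 Exposing the rad50EPP+ strain to each compound, growth was compared with vehicle-only cultures to give inhibition.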

[4] = NCI Yeast Anticancer Drug Screen. Data for the mgt1 strain (AID 153); details: S. cerevisiae mgt1 mutant growth inhibition, hits give high values
How it was run: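 Genetically defined yeast (mgt1) treated with compound; inhibition of growth expressed against vehicle-treated controls.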

[5] = NCI Yeast Anticancer Drug Screen. Data for the rad50 strain (AID 155);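 further: 0% = growth of vehicle-only cultures of the same strain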; details: S. cerevisiae rad50 strain growth inhibition, hits give high values
How it was run: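 DNA repair mutant yeast, compound exposure, growth read-out; inhibition is taken relative to vehicle.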

[6] = NCI Yeast Anticancer Drug Screen. Data for the mec2-1 strain (AID 157); details: S. cerevisiae mec2-1 strain, hits give high values
How it was run: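 Readout is yeast growth inhibition, normalised to vehicle-treated controls, in the mec2-1 strain exposed to compound.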

[7] = NCI Yeast Anticancer Drug Screen. Data for the rad14 strain (AID 159);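 further: 0% = growth of vehicle-treated control cultures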; details: S. cerevisiae rad14 strain growth inhibition, hits give high values
How it was run: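 DNA repair-defective yeast, compound-exposed; % growth inhibition derived by comparison with vehicle-treated controls.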

[8] = NCI Yeast Anticancer Drug Screen. Data for the sgs1 mgt1 strain (AID 161);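 further: 0% = growth of cultures given vehicle only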; details: S. cerevisiae sgs1 mgt1 strain, hits give high values
How it was run: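 This yeast growth screen uses a strain with defined DNA-repair lesions; compound-treated growth is compared with vehicle-treated growth.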

[9] = NCI Yeast Anticancer Drug Screen. Data for the CLN2oe strain (AID 163);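 further: 0% = growth of vehicle-only control cultures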; details: S. cerevisiae CLN2oe strain, hits give high values
How it was run: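 Values reflect how much compound exposure reduced yeast growth, referenced to vehicle-exposed cells. Assay organism is a strain with a defined genetic change affecting cell-cycle control.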

[10] = NCI Yeast Anticancer Drug Screen. Data for the cln2 rad14 strain (AID 165);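 further: 0% = growth equal to vehicle treated cultures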; details: S. cerevisiae cln2 rad14 strain, hits give high values
How it was run: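 Relative to vehicle controls, growth inhibition of compound-treated cln2 rad14 yeast was recorded.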

[11] = NCI Yeast Anticancer Drug Screen. Data for the bub3 strain (AID 167); details: S. cerevisiae bub3 mutant strain, hits give high values
How it was run: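 In this screen, a yeast mutant lacking normal mitotic checkpoint function is challenged with compound. Relative growth versus vehicle gives the inhibition value.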

[12] = NCI Yeast Anticancer Drug Screen. Data for the wt2 strain (AID 169);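 further: 0% = growth of vehicle-treated yeast cultures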; details: S. cerevisiae wt2 strain growth inhibition, hits give high values
How it was run: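 Values express reduction in yeast growth under compound treatment, referenced to vehicle-treated cells.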

[13] = NCI Yeast Anticancer Drug Screen. Data for the mlh1 strain (AID 171);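 further: 0% = growth of vehicle-treated control cultures of the same strain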; details: S. cerevisiae mlh1 strain growth inhibition, hits give high values
How it was run: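 Steps: expose the defined-mutant yeast strain to compound; expose a parallel culture to vehicle; measure growth; express compound effect as inhibition relative to the vehicle culture.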

[14] = NCI Yeast Anticancer Drug Screen. Data for the sgs1 strain (AID 173);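 further: 0% = growth of vehicle-only control cultures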; details: S. cerevisiae sgs1 mutant, hits give high values
How it was run: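 Treat defined-mutant yeast with compound; measure growth; calculate inhibition relative to vehicle-treated cells.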

[15] = NCI Yeast Anticancer Drug Screen. Data for the mlh1 rad18 strain (AID 175); details: S. cerevisiae mlh1 rad18 strain growth inhibition, hits give high values
How it was run: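 Test agents were incubated with a yeast strain of defined genotype (DNA damage repair defect). Inhibition of growth was derived by comparison with vehicle-exposed cultures.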

[16] = NCI Yeast Anticancer Drug Screen. Data for the rad18 strain (AID 177); details: S. cerevisiae rad18 mutant growth inhibition, hits give high values
How it was run: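 A genetically defined yeast mutant impaired in DNA damage repair was treated with test compounds, then its growth was measured against cultures receiving vehicle alone.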

[17] = at 5.0 µM (retest, dose inferred, filed as 0.5)
[18] = at 50.0 µM (retest, dose inferred, filed as 5.0)

Q: For `O=[N+]([O-])c1cccc2nccc(NCCCO)c12`, which growth inhibition ([1]; at 1.2 µM) is on record?
A: Its growth inhibition is 18%.

Q: What about the growth inhibition ([1]; at 3.7 µM) of the same compound?
A: Its growth inhibition is 2%.

Q: And the growth inhibition ([1]; at 11.0 µM)?
A: The growth inhibition was 11%.

Q: And the growth inhibition ([1]; at 33.0 µM)?
A: Its growth inhibition is 40%.

Q: And the growth inhibition ([1]; at 100.0 µM)?
A: The growth inhibition was 70% (active).

Q: What about the growth inhibition ([2]; at 1.2 µM) of the same compound?
A: The growth inhibition was 1%.

Q: And the growth inhibition ([2]; at 3.7 µM)?
A: The growth inhibition was 0%.

Q: And the growth inhibition ([2]; at 11.0 µM)?
A: Its growth inhibition is 5%.

Q: What about the growth inhibition ([2]; at 33.0 µM) of the same compound?
A: The growth inhibition was 10%.

Q: What about the growth inhibition ([2]; at 100.0 µM) of the same compound?
A: The growth inhibition was 16%.

Q: And the growth inhibition ([3]; at 1.2 µM)?
A: Its growth inhibition is 14%.

Q: And the growth inhibition ([3]; at 3.7 µM)?
A: Its growth inhibition is 13%.

Q: And the growth inhibition ([3]; at 11.0 µM)?
A: Its growth inhibition is 20%.

Q: And the growth inhibition ([3]; at 33.0 µM)?
A: The growth inhibition was 27%.

Q: What about the growth inhibition ([3]; at 100.0 µM) of the same compound?
A: Its growth inhibition is 46%.

Q: What about the growth inhibition ([4]; at 1.2 µM) of the same compound?
A: The growth inhibition was -24%.

Q: And the growth inhibition ([4]; at 3.7 µM)?
A: The growth inhibition was -9%.

Q: And the growth inhibition ([4]; at 11.0 µM)?
A: Its growth inhibition is -12%.

Q: And the growth inhibition ([4]; at 33.0 µM)?
A: Its growth inhibition is 5%.

Q: And the growth inhibition ([4]; at 100.0 µM)?
A: Its growth inhibition is 26%.

Q: What about the growth inhibition ([5]; at 1.2 µM) of the same compound?
A: The growth inhibition was -17%.

Q: What about the growth inhibition ([5]; at 3.7 µM) of the same compound?
A: The growth inhibition was 3%.

Q: And the growth inhibition [5, 17]?
A: Its growth inhibition is 32%.

Q: And the growth inhibition ([5]; at 11.0 µM)?
A: Its growth inhibition is 11%.

Q: What about the growth inhibition ([5]; at 33.0 µM) of the same compound?
A: Its growth inhibition is 40%.

Q: What about the growth inhibition [5, 18] of the same compound?
A: The growth inhibition was 79% (active).

Q: What about the growth inhibition ([5]; at 50.0 µM) of the same compound?
A: Its growth inhibition is 46.3%.

Q: What about the growth inhibition ([5]; at 100.0 µM) of the same compound?
A: Its growth inhibition is 70% (active).

Q: What about the growth inhibition ([6]; at 1.2 µM) of the same compound?
A: The growth inhibition was -20%.

Q: What about the growth inhibition ([6]; at 3.7 µM) of the same compound?
A: The growth inhibition was -12%.

Q: And the growth inhibition [6, 17]?
A: Its growth inhibition is 13%.

Q: And the growth inhibition ([6]; at 11.0 µM)?
A: The growth inhibition was -3%.

Q: And the growth inhibition ([6]; at 33.0 µM)?
A: The growth inhibition was 23%.

Q: What about the growth inhibition [6, 18] of the same compound?
A: Its growth inhibition is 52%.

Q: And the growth inhibition ([6]; at 50.0 µM)?
A: The growth inhibition was 57.7%.

Q: What about the growth inhibition ([6]; at 100.0 µM) of the same compound?
A: The growth inhibition was 68%.

Q: What about the growth inhibition ([7]; at 1.2 µM) of the same compound?
A: The growth inhibition was -9%.

Q: And the growth inhibition ([7]; at 3.7 µM)?
A: Its growth inhibition is 4%.

Q: And the growth inhibition ([7]; at 11.0 µM)?
A: The growth inhibition was 34%.

Q: And the growth inhibition ([7]; at 33.0 µM)?
A: The growth inhibition was 75% (active).

Q: And the growth inhibition ([7]; at 100.0 µM)?
A: Its growth inhibition is 91% (active).

Q: What about the growth inhibition [8, 17] of the same compound?
A: Its growth inhibition is 51%.

Q: What about the growth inhibition [8, 18] of the same compound?
A: Its growth inhibition is 85% (active).

Q: And the growth inhibition ([8]; at 50.0 µM)?
A: Its growth inhibition is 73.8% (active).

Q: What about the growth inhibition ([9]; at 1.2 µM) of the same compound?
A: The growth inhibition was 11%.

Q: What about the growth inhibition ([9]; at 3.7 µM) of the same compound?
A: Its growth inhibition is 5%.

Q: What about the growth inhibition ([9]; at 11.0 µM) of the same compound?
A: The growth inhibition was 4%.

Q: What about the growth inhibition ([9]; at 33.0 µM) of the same compound?
A: The growth inhibition was 2%.

Q: What about the growth inhibition ([9]; at 100.0 µM) of the same compound?
A: The growth inhibition was 14%.

Q: And the growth inhibition [10, 17]?
A: Its growth inhibition is 15%.

Q: What about the growth inhibition [10, 18] of the same compound?
A: The growth inhibition was 91% (active).

Q: What about the growth inhibition ([10]; at 50.0 µM) of the same compound?
A: Its growth inhibition is 57.9%.

Q: What about the growth inhibition ([11]; at 1.2 µM) of the same compound?
A: Its growth inhibition is -12%.

Q: And the growth inhibition ([11]; at 3.7 µM)?
A: Its growth inhibition is -13%.

Q: What about the growth inhibition [11, 17] of the same compound?
A: The growth inhibition was 4%.

Q: What about the growth inhibition ([11]; at 11.0 µM) of the same compound?
A: The growth inhibition was -14%.

Q: And the growth inhibition ([11]; at 33.0 µM)?
A: The growth inhibition was -18%.

Q: What about the growth inhibition [11, 18] of the same compound?
A: Its growth inhibition is -43%.

Q: What about the growth inhibition ([11]; at 50.0 µM) of the same compound?
A: The growth inhibition was 10.1%.

Q: And the growth inhibition ([11]; at 100.0 µM)?
A: The growth inhibition was -9%.

Q: What about the growth inhibition ([12]; at 1.2 µM) of the same compound?
A: Its growth inhibition is -27%.

Q: What about the growth inhibition ([12]; at 3.7 µM) of the same compound?
A: Its growth inhibition is -26%.

Q: And the growth inhibition ([12]; at 11.0 µM)?
A: Its growth inhibition is -19%.

Q: What about the growth inhibition ([12]; at 33.0 µM) of the same compound?
A: The growth inhibition was -22%.

Q: What about the growth inhibition ([12]; at 100.0 µM) of the same compound?
A: The growth inhibition was 6%.

Q: What about the growth inhibition ([13]; at 1.2 µM) of the same compound?
A: Its growth inhibition is -26%.

Q: What about the growth inhibition ([13]; at 3.7 µM) of the same compound?
A: The growth inhibition was -7%.

Q: What about the growth inhibition ([13]; at 11.0 µM) of the same compound?
A: Its growth inhibition is -3%.

Q: What about the growth inhibition ([13]; at 33.0 µM) of the same compound?
A: Its growth inhibition is 5%.

Q: And the growth inhibition ([13]; at 100.0 µM)?
A: The growth inhibition was 30%.

Q: And the growth inhibition ([14]; at 1.2 µM)?
A: Its growth inhibition is 8%.

Q: What about the growth inhibition ([14]; at 3.7 µM) of the same compound?
A: The growth inhibition was 38%.

Q: What about the growth inhibition ([14]; at 11.0 µM) of the same compound?
A: The growth inhibition was 62%.

Q: And the growth inhibition ([14]; at 33.0 µM)?
A: The growth inhibition was 79% (active).

Q: And the growth inhibition ([14]; at 100.0 µM)?
A: The growth inhibition was 86% (active).

Q: And the growth inhibition [15, 17]?
A: The growth inhibition was 24%.

Q: What about the growth inhibition [15, 18] of the same compound?
A: The growth inhibition was 91% (active).

Q: What about the growth inhibition ([15]; at 50.0 µM) of the same compound?
A: Its growth inhibition is 32.9%.

Q: What about the growth inhibition ([16]; at 1.2 µM) of the same compound?
A: Its growth inhibition is 46%.

Q: What about the growth inhibition ([16]; at 3.7 µM) of the same compound?
A: Its growth inhibition is 79% (active).

Q: And the growth inhibition ([16]; at 11.0 µM)?
A: Its growth inhibition is 88% (active).

Q: And the growth inhibition ([16]; at 33.0 µM)?
A: The growth inhibition was 93% (active).

Q: And the growth inhibition ([16]; at 100.0 µM)?
A: The growth inhibition was 94% (active).

Source: PubChem BioAssay (NCI)
